Test [1] can be described thus: liver-stage malaria parasite growth inhibition, primary screen, cell-based, HepG2, luciferase luminescence, HepG2 viability (AID 624349; in the data active means parasite load remaining mostly below about 12%, no sharp cut-off; inactive means mostly above about 10%;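 further: 100% = mean of DMSO negative control wells on the same plate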). The following applies: P. berghei liver stage in HepG2, luciferase luminescence, concentration not given here; parasite load remaining: stronger effect = lower value; viability: measured here: HepG2 viability without parasites.
Test [2] is described as follows: stimulators of nuclear beta-catenin in C2C12, primary screen, imaging, WNT3A-conditioned medium, mouse C2C12, NPC library (AID 1117326; in the data active means nuclear beta-catenin stimulation mostly above about 4.2%, no sharp cut-off; inactive means mostly below about 10%). The following applies: stronger effect = higher value.
The nature of test [3]: stimulators of insulin release from INS-1E, primary screen, cell-based, 5 mM glucose, NPC library (AID 1117329;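 active means compound raises insulin release from rat beta cells at 5 mM glucose, no numeric limit stated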). The following applies: rat INS-1E insulin secretion, at 10 µM, stronger effect = higher value.
Test [4] in a line: growth inhibition of GSK3B-pretreated HCT116 cells – cell-based, CellTiter-Glo, 0.2 to 20 µM (AID 1117336;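 active means compounds lowering colon cancer cell viability after pretreatment blocking the GSK3B kinase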). The following applies: HCT116 viability after GSK3B inhibitor, at 20 µM, stronger effect = higher value.
The nature of test [5]: inhibition of endothelial tube formation, primary screen, imaging, VEGF stimulated, CD31 staining, tube area, NPC library (AID 1117340;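 active means compound that reduces growth-factor-driven endothelial tube area in a mixed cell culture, no cutoff stated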). The following applies: VEGF-stimulated ADSC/ECFC co-culture, at 10 µM, stronger effect = higher value.
The nature of test [6]: glucagon-like peptide 1 release enhancers, primary assay, NCI-H716 cell line, NPC library (AID 1117341;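 active means compound raises GLP1 secretion from the human gut endocrine cells, with no numeric limit stated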). The following applies: NCI-H716 cells, at 10 µM, stronger effect = higher value.
Test [7] in a line: HCT116 colon cancer cell growth inhibition, primary screen, CellTiter-Glo luminescence, NPC library (AID 1117342;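 active means compounds that lower survival of HCT116 colon cancer cells in the luminescence readout, no numeric limit stated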). The following applies: at 20 µM (top of the series).
Test [8] can be described thus: CellTiter-Glo luminescent readout of SW480 viability loss, NPC library primary (AID 1117343;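 active means compounds that lower viability of the colon cancer cells in the luminescence readout, with no numeric limit stated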). The following applies: CellTiter-Glo luminescence; at 20 µM (top of the series) unless noted. In general terms: ATP-based viability assays read luminescence as a measure of living cells.
Test [9] in a line: decreased DLD-1 cellular survival, CellTiter-Glo luminescent readout, NPC compound collection, primary HTS (AID 1117346;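 active means compounds that lower survival of DLD-1 colon cancer cells in the luminescence readout, no cutoff given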). The following applies: DLD-1 viability, CellTiter-Glo luminescence; at 20 µM (top of the series).
The nature of test [10]: growth inhibition of DIPG glioma cells, dose response, cell-based, JHH-DIPG-1, MIPE4.0, CellTiter-Glo, qHTS (AID 1347062; cut-off not given, nearly all actives have AC50 up to about 27 µM;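 on AC50: cells exposed to compound for two days before readout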). The following applies: JHH-DIPG-1 viability, CellTiter-Glo ATP luminescence.
Test [11] is described as follows: growth inhibition of DIPG glioma cells, dose response, cell-based, SU-DIPG-IV, MIPE4.0, CellTiter-Glo, qHTS (AID 1347063; cut-off not given, nearly all actives have AC50 up to about 30 µM;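 further: compound exposure lasted 48 hours before the viability readout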). The following applies: SU-DIPG-IV viability, CellTiter-Glo ATP luminescence.
A short description of test [12]: sensitizers of A549 cells to miR-34 induction, primary screen, imaging, A549 dox-inducible miR-34, nuclei and caspase counts (AID 1347080;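 active means compounds whose cell count with miR-34 switched on is under 0.7 times the count with it off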). The following applies: A549 miR-34 inducible, Hoechst nuclei count, 48 h.
Test [13] in a line: survival rescue of mitochondrial mutant cells in low glucose, primary screen, MELAS cybrids, Rieske KO mouse fibroblasts, CellTiter-Glo (AID 1508586;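 active means mean z-score across replicates of 1.96 or higher in either the MELAS or the Rieske mutant cell line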;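 further: z relative to plate mean and SD of compound and empty wells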).
The nature of test [14]: ovarian cancer cell viability with rucaparib, profiling panel, oncology-focused library, rucaparib conditional (AID 1508598). The following applies: patient-derived ovarian cancer cells, CellTiter-Glo viability, 144 h, stronger effect = lower value.
Test [15] in a line: viability rescue of complex I mutant cybrids, primary screen, cell-based, galactose medium, ATP luminescence (AID 1645843;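 active means z-score of at least 1.8 in each of two replicates, scored against plate mean and spread of sample wells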;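 further: positive z means more ATP and so rescue of galactose-driven cybrid death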). The following applies: complex I mutant cybrid cells, 72 h, stronger effect = higher value.
Test [16] in a line: SU-DIPG-VI glioma cell viability, MIPE4.0 library, CellTiter-Glo luminescence, qHTS (AID 1347066; cut-off not given, nearly all actives have AC50 up to about 30 µM;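 further: cells exposed to compound for 48 hours before readout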). The following applies: CellTiter-Glo ATP luminescence.
The target of test [17] is NAD(+) hydrolase SARM1 (Homo sapiens) (UniProt Q6SZW1). Briefly: SARM1 TIR NADase inhibitors, cell lysate, NAD-Glo luminescence (AID 1508614;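 active means compound whose remaining NAD level is above about 45 nM, limit read from the data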). The following applies: SAM-TIR HEK293T lysate NADase, at 1 µM, stronger effect = higher value.
Where [18] appears, read: stronger effect = lower value, cell number ratio, induced over uninduced.
The mark [19] stands for this setting: measured here: relative caspase fold change +Dox/-Dox.
The mark [20] stands for this setting: measured here: total cells with miR-34 induction, stronger effect = lower value.
[21] abbreviates: measured here: total cells without miR-34 induction.
Setting [22] is: MELAS cybrid survival, CellTiter-Glo 48 h, stronger effect = higher value.
Setting [23] is: Rieske KO mouse fibroblast survival, CellTiter-Glo 72 h.

Values joined by “and” are separate entries in the source; they are usually repeats but may differ in a detail not shown here. Identical values can stand only once. Results filed as inconclusive are left out. Active and inactive are the calls of the source.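 How the source made its calls, unless noted: active means normalized viability below 100% at a tested concentration; inactive means the rest.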

NAD(+) hydrolase SARM1 (Homo sapiens), sequence (Q6SZW1 whole entry, looked up): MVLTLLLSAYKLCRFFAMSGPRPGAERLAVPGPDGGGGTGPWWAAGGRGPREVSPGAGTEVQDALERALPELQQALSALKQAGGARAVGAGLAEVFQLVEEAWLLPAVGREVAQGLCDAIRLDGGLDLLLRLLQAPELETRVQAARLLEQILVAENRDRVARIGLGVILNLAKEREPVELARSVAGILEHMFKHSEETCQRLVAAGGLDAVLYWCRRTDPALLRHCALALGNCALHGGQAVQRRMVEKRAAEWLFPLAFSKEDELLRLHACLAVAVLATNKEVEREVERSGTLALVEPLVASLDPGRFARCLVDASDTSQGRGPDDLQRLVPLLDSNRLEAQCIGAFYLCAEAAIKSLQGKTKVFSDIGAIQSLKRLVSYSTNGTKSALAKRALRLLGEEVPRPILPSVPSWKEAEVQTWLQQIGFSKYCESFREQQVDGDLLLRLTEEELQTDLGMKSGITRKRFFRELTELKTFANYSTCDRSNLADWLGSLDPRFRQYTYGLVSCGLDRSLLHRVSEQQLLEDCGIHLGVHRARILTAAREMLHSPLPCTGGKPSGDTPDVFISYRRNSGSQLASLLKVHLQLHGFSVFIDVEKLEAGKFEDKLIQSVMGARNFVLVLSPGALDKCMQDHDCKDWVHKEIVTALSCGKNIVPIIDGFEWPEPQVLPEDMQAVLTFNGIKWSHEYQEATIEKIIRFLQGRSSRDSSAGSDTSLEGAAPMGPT

Take `C#Cc1cccc(Nc2ncnc3cc(OCCOC)c(OCCOC)cc23)c1`: in test [1], the parasite load remaining is 380% (inactive). Further, the viability in [1] is 168%; in test [14] (at 0.000305 µM, OCI-C5x cells, with rucaparib 10 µM, 100% = cells with rucaparib alone), 108% (inactive); in test [14] (at 0.000305 µM, OCI-C5x cells, without rucaparib) it was 109% (inactive); in test [14] (at 0.000305 µM, OCI-P5x cells, with rucaparib 20 µM, 100% = cells with rucaparib alone), 121% (inactive); in [14] (at 0.000305 µM, OCI-P5x cells, without rucaparib) it was 93.6% (active); in test [14] (at 0.00122 µM, OCI-C5x cells, with rucaparib 10 µM, 100% = cells with rucaparib alone), 105% (inactive). Further, the viability in test [14] (at 0.00122 µM, OCI-C5x cells, without rucaparib) is 109% (inactive); in test [14] (at 0.00122 µM, OCI-P5x cells, with rucaparib 20 µM, 100% = cells with rucaparib alone), 142% (inactive); in test [14] (at 0.00122 µM, OCI-P5x cells, without rucaparib) it was 96.4% (active); in [14] (at 0.00488 µM, OCI-C5x cells, with rucaparib 10 µM, 100% = cells with rucaparib alone) it was 109% (inactive); in [14] (at 0.00488 µM, OCI-C5x cells, without rucaparib), 104% (inactive); in test [14] (at 0.00488 µM, OCI-P5x cells, with rucaparib 20 µM, 100% = cells with rucaparib alone), 111% (inactive). The viability is 101% (inactive) in test [14] (at 0.00488 µM, OCI-P5x cells, without rucaparib); 105% (inactive) in test [14] (at 0.0195 µM, OCI-C5x cells, with rucaparib 10 µM, 100% = cells with rucaparib alone); 101% (inactive) in [14] (at 0.0195 µM, OCI-C5x cells, without rucaparib); 122% (inactive) in [14] (at 0.0195 µM, OCI-P5x cells, with rucaparib 20 µM, 100% = cells with rucaparib alone); 97.9% (active) in test [14] (at 0.0195 µM, OCI-P5x cells, without rucaparib); 102% (inactive) in test [14] (at 0.0781 µM, OCI-C5x cells, with rucaparib 10 µM, 100% = cells with rucaparib alone). The viability is 106% (inactive) in [14] (at 0.0781 µM, OCI-C5x cells, without rucaparib); 135% (inactive) in test [14] (at 0.0781 µM, OCI-P5x cells, with rucaparib 20 µM, 100% = cells with rucaparib alone); 99% (active) in test [14] (at 0.0781 µM, OCI-P5x cells, without rucaparib); 101% (inactive) in test [14] (at 0.313 µM, OCI-C5x cells, with rucaparib 10 µM, 100% = cells with rucaparib alone); 104% (inactive) in [14] (at 0.313 µM, OCI-C5x cells, without rucaparib); 109% (inactive) in [14] (at 0.313 µM, OCI-P5x cells, with rucaparib 20 µM, 100% = cells with rucaparib alone). In addition, the viability is 91.2% (active) in [14] (at 0.313 µM, OCI-P5x cells, without rucaparib); 76% (active) in [14] (at 1.25 µM, OCI-C5x cells, with rucaparib 10 µM, 100% = cells with rucaparib alone); 91.8% (active) in test [14] (at 1.25 µM, OCI-C5x cells, without rucaparib); 101% (inactive) in [14] (at 1.25 µM, OCI-P5x cells, with rucaparib 20 µM, 100% = cells with rucaparib alone); 83% (active) in test [14] (at 1.25 µM, OCI-P5x cells, without rucaparib); 39.7% (active) in test [14] (at 5 µM, OCI-C5x cells, with rucaparib 10 µM, 100% = cells with rucaparib alone). Besides, the viability is 62.2% (active) in test [14] (at 5 µM, OCI-C5x cells, without rucaparib); 76.9% (active) in test [14] (at 5 µM, OCI-P5x cells, with rucaparib 20 µM, 100% = cells with rucaparib alone); 66.3% (active) in test [14] (at 5 µM, OCI-P5x cells, without rucaparib). Also, the nuclear beta-catenin stimulation is 1.3% (inactive) in [2] (at 10 µM) and -0.8% in test [2] (stimulation, at 2 µM). Besides, the insulin secretion stimulation in test [3] was 1.8% (inactive). Besides, the viability decrease in [4] was 72.1% (active). Besides, in [5], the tube area decrease is -49.7% (inactive). Moreover, in test [6], the GLP1 secretion stimulation was 1.7% (inactive). In addition, the inhibition of viability in [7] is 59.4% (active). Also, the viability decrease (inhibition) in test [8] is 34.2% (inactive); in [9], 83.4% (active). The AC50 in test [10] and in test [11] was 7.43 µM (active) throughout. Besides, the fold change in test [12] (setting [18]) was 0.807 (inactive); in test [12] (setting [19]), 1.12. Further, the results for the cell count in test [12] (setting [20]) and in test [12] (setting [21]) were 4550 and 5640, respectively. The z-score was 2.01 (active) and 0.197 in test [13] (setting [22]); -0.563 and 2.07 in [13] (setting [23]); 1.06 (inactive) in test [15].

As for `CCCCCCCCCCCCCCCC(=O)O`, the nuclear beta-catenin stimulation in [2] (at 10 µM) was 0.3% (inactive); in test [2] (stimulation, at 2 µM), 1.7%. Also, the insulin secretion stimulation in test [3] is 2.3% (inactive). Further, the viability decrease in test [4] was 2.25% (inactive). The tube area decrease in test [5] was -25.4% (inactive). Moreover, the GLP1 secretion stimulation in test [6] is 0.3% (inactive). Further, the inhibition of viability in test [7] is -38.8% (inactive). For the same compound, the viability decrease (inhibition) in test [8] is 32.7% (inactive); in test [9], 8.5% (inactive). In addition, the fold change in test [12] (setting [18]) is 1.03 (inactive); in test [12] (setting [19]), 1.12. The values for the cell count in [12] (setting [20]) and in test [12] (setting [21]) were 5900 and 5710, respectively.

Regarding `CCCCC(CC)COC(=O)C(C#N)=C(c1ccccc1)c1ccccc1` (stereo not given), the nuclear beta-catenin stimulation in test [2] (at 10 µM) is -0.2% (inactive); in test [2] (stimulation, at 2 µM), 0.7%. The insulin secretion stimulation in test [3] was -1.3% (inactive). Besides, the viability decrease in test [4] is 51.7% (active). In addition, in [5], the tube area decrease is 19.7% (active). Moreover, the GLP1 secretion stimulation in [6] was -1.3% (inactive). The inhibition of viability in test [7] is 43.8% (inactive). The viability decrease (inhibition) was 28.2% (inactive) in test [8] and 56.9% (active) in test [9]. For the same compound, the outcome in test [10], in [11] and in test [16] was inactive. Moreover, in test [17], the remaining NAD was 10 nM (inactive).

With `O=C(O)c1cccc(-c2noc(-c3ccccc3F)n2)c1`, the nuclear beta-catenin stimulation in [2] (at 10 µM) is 2.5% (inactive); in test [2] (stimulation, at 2 µM), 4.8%. Also, in test [3], the insulin secretion stimulation is 0% (inactive). Besides, in test [4], the viability decrease is 8.8% (inactive). Further, the tube area decrease in test [5] is -5.7% (inactive). Also, in [6], the GLP1 secretion stimulation is 2.2% (inactive). Further, the inhibition of viability in test [7] was 15.5% (inactive). Also, the viability decrease (inhibition) was 2.3% (inactive) in test [8] and -11% (inactive) in test [9]. In addition, the call in [11] and in [16] was inactive. For the same compound, the fold change in [12] (setting [18]) is 0.927 (inactive); in test [12] (setting [19]) it was 0.71. For the same compound, the cell count in [12] (setting [20]) stood at 10200; in [12] (setting [21]) it was 11000. The z-score is -0.357 (inactive) in [13] (setting [22]) and 0.633 in test [13] (setting [23]).

As usually defined, the viability is a read-out of living cells in per cent, often relative to untreated cells. For orientation: AC50 means the midpoint of the concentration-response curve, whichever way the signal moves.
